D1 antag = blocks dopamine activation of the human D1 receptor; P21728; HEK293 TREx D1 cells, calcium flux, dopamine EC80; hits give low values; activity change, negative = inhibition, % at 10 µM; actives 3.2% (n = 360,000); AID 504652; in the data active means activity change below about -30%; further: on the % scale 0 is the no-effect control and ±100 the full control effect
Target sequence (P21728 whole entry, looked up): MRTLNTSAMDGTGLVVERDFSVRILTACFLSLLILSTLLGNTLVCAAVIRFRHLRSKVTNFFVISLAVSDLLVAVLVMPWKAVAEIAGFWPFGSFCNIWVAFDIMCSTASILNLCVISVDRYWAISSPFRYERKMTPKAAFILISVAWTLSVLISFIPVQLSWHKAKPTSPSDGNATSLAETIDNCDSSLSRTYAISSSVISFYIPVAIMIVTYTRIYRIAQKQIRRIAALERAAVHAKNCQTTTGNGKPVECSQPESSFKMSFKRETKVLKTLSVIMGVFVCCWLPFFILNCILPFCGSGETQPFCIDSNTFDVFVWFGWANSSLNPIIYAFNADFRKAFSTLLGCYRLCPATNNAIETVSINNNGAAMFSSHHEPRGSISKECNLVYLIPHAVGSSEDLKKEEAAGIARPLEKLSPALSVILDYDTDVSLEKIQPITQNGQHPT
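After overnight tetracycline induction at 30 C, force-coupled D1 HEK293 cells took up a no-wash calcium dye at room temperature. Compounds were added and monitored 180 s, and the response to EC80 dopamine was then recorded.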
D1 PAM = enhances dopamine response at the human D1 receptor | P21728 | HEK293 TREx D1 cells, calcium flux, dopamine EC20 potentiation | potentiation, % at 10 µM | actives 0.036% (n = 360,000); in the data active means potentiation above about 30%; further: 0% is about no effect
D1 agonist = activates the human D1 dopamine receptor | activation, % at 2 µM | P21728 | AID 504660 | actives 1% (n = 360,000) | HEK293 T-REx D1 cells, calcium flux, agonist mode; further: 0% is about no effect
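Tetracycline-induced HEK293 TREx D1 cells, force-coupled to calcium signalling, were dye-loaded with a no-wash calcium kit. Compound was pin-added after a 10 s baseline. Fluorescence was read kinetically at 1 cycle/s for 180 s, with calcium rises flagged as agonism.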
TRHR agonist = activates the human TRH receptor; TRHR cells, calcium flux fluo-8, FDSS agonist mode; activation, % at 2 µM; actives 0.18% (n = 360,000); AID 493084; further: 0% is about no effect
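In this calcium-flux screen, cells bearing human TRHR are dye-loaded with fluo-8, baselined for 10 cycles, then exposed to library compounds; positive kinetic calcium responses during the agonist phase mark hits, with TRH as control.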
TRHR PAM = allosteric enhancers of human TRH receptor; P34981; TRHR cells, fluo-8 calcium fluorescence, EC20 TRH enhancement; enhancement, % at 2 µM; actives 0.66% (n = 360,000); AID 493056; in the data active means enhancement above about 30%; further: 0% is about no effect
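TRHR-expressing cells loaded with fluo-8 calcium dye were read kinetically (ex 480/em 530) during compound addition, then stimulated with an EC20 of TRH (10 nM final). Enhancement of the Gq-mediated intracellular calcium response was scored.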
The depositor's hits bear a star; . = not tested or not shown; ! = a repeat was not active. Rows were chosen to be rich in hits. Some 4.6% of all compounds tested hit in one or more screens of this group. Unless noted, no stated cut-off is given here; in the data, active means activation above about 30%; inactive means the rest.

SMILES	D1 antag	D1 PAM	D1 agonist	TRHR agonist	TRHR PAM
Cc1cc(C)c(CN2CCC(n3nccc3NC(=O)C3CCCC3)CC2)cc1C	-4	-2	1	0	-7
CN(c1ccccc1)S(=O)(=O)c1nnc(NC(=O)C2CCCCC2)s1	-37*!	-5	7	0	-1
CC(=O)N1N=C(c2cccc(Cl)c2)OC1c1ccc(C(C)C)cc1 (stereo not given)	1	-4	4	1	3
CCCN1C(=O)/C(=C/c2ccncc2)SC1=S	-5	-2	0	-1	-1
CCN(CC1CCCN(CCc2cccc(OC)c2)C1)C(=O)C=C(C)C (stereo not given)	-8	-8	2	0	-2
O=C(NC1CCCCC1)C(c1ccccc1)N(Cc1ccco1)C(=O)Cn1cnc2ccccc21 (stereo not given)	-44*	-3	2	1	-14
COc1ccc(NC(=O)c2ccc(-c3ccc(-c4noc(C)n4)cc3C)cc2)cc1N1CCN(C)CC1	-57*	-5	14	0	1
NC(=O)[C@@H]1CC2(CC(c3cccc(NC(=O)CC(c4ccccc4)c4ccccc4)c3)=NO2)CN1C(=O)COc1ccc(Cl)cc1 (stereo not given in full)	-11	3	11	-1	-4
COc1ccnc(N2CCN(c3ccc(Cl)cc3)CC2)c1C#N	-31*	-4	7	1	-3
CC(=O)c1c(C)nc2ccccc2c1N	9	3	0	0	-4
CCCCN(C)C(=O)c1cc2cc([N+](=O)[O-])cc(OC)c2oc1=O	10	1	-2	0	-3
COc1ccc(CCCc2nnc(SCC(=O)Nc3ccccc3F)o2)cc1C	-30	-2	15	1	0
CN(C)CCCNc1ncnc2c1cnn2-c1ccccc1	-14	-5	3	1	-5
Cc1ccn2c(Nc3c(C)cccc3C)c(-c3ccc(Cl)s3)nc2c1	1	-4	34*	12	-3
COc1ccc(CNCc2cccc(Oc3ccccc3)c2)cc1	12	-3	88*	0	3
Cc1ccc(N2CCN(S(=O)(=O)c3cc(Br)cc4c3N(C(=O)C3CC3)CC4)CC2C)cc1 (stereo not given)	-12	1	3	0	3
Cc1cc(F)ccc1S(=O)(=O)N1CCCOC1CNC(=O)C(=O)NCCc1ccccc1 (stereo not given)	-34*	-5	3	0	-6
CCOC(=O)C1=CC[C@@H](c2cc3ccc(OC)cc3n2C)N(S(=O)(=O)c2ccc(C)cc2)[C@H]1C(=O)OCC	.	-4	-3	0	-2
Cc1ccc(S(=O)(=O)N2CCC3(CC2)OCCO3)cc1	-32*	-3	20	1	4
O=C(NCc1ccc2c(c1)OCO2)c1ccc(CS(=O)(=O)Cc2cccc(Cl)c2)o1	-25	-7	12	1	-2
COc1ccc(C(=O)NNC(=O)CN2CCC(n3nnc4cc(F)ccc43)CC2)cc1	-34*	3	1	0	2
CCOC(=O)c1ccc(NC(=O)CCc2nc(-c3ccc(C)cc3)no2)cc1	1	-9	45*	-2	15
CC(=O)C1=C(C)N(Cc2ccccc2)C(=O)N[C@H]1CCc1ccccc1	-31*	-3	16	0	2
CC(=O)NC(c1ccc([N+](=O)[O-])cc1)c1c(O)ccc2ccccc12 (stereo not given)	-24	-8	16	0	-4
Cc1ccc(S(=O)(=O)NC(CC(C)C)C(=O)NCC(c2ccco2)N2CCCCC2)cc1 (stereo not given)	13	-6	3	-1	0
SMILES	D1 antag	D1 PAM	D1 agonist	TRHR agonist	TRHR PAM
CC(NC(=O)[C@H](Cc1c[nH]c2ccccc12)NC(=O)[C@@H]1Cc2ccccc2CN1)c1ccccc1 (stereo not given in full)	-5	5	8	0	30*
COc1cc(NS(=O)(=O)c2ccc(NC(=S)NC(=O)C3CCCC3)cc2)nc(OC)n1	-35*	-12	1	0	-6
O=C(COc1ccccc1)NCC(c1ccco1)N1CCN(c2ccc(F)cc2)CC1 (stereo not given)	-64*	-3	22	-1	12
O=C(CCC1N=C2c3ccccc3N=C(SCC(=O)Nc3ccccc3F)N2C1=O)NCc1cccs1 (stereo not given)	-38*	-1	1	0	-2
NS(=O)(=O)c1ccc(NC(=S)Nc2ccn(Cc3cccc4ccccc34)n2)cc1	-53*	2	1	0	-22
COc1cccc(-c2oc3ccc(C)cc3c(=O)c2O)c1	2	-4	61*	6	-3
COc1ccccc1NC(=O)c1ccc(S(=O)(=O)N2CCCC2)cc1	-1	1	2	0	-4
O=C(c1ccccc1)N1CCN(Cc2c[nH]c3ccccc23)CC1	16	-7	6	0	-6
COC(=O)c1cc(CNC(=O)c2ccccc2Cl)ccc1OC	-30*	1	3	-1	-3
Cc1cnc(C(=O)OCC(=O)Nc2cc(-c3ccccc3)nn2-c2ccccc2)cn1	5	2	1	0	32*
OCCc1c[nH]c2ccc(C(F)(F)F)cc12	-23	-9	3	1	0
CCCN1CCN(C(=S)Nc2ccc(SC(F)F)cc2)CC1	8	0	3	2	0
C[C@@H](NC(=O)OC(C)(C)C)C(=O)NCC1CCC(C(=O)N[C@@H](Cc2ccccc2)C(=O)O)CC1 (stereo not given in full)	9	11	1	0	3
Cc1csc2nc(COC(=O)c3ccc(F)cc3)cc(=O)n12	-38*	-6	6	0	-2
Cc1cc(C)n(C(=O)/C(C#N)=N/Nc2cc(Cl)cc(Cl)c2)n1	-34*	-6	20	1	-9
Cc1ccnc2nc(C(=O)NC3CCCc4ccccc43)nn12 (stereo not given)	-52*	-1	3	-1	1
O=C(Cc1ccccc1)NCCN1CCCC1	-39*	-11	4	0	0
O=C(CCn1nnc2ccccc21)Nc1nnc(COc2ccccc2F)s1	17	4	3	0	32*
CCN(CC)CCn1c(=N)n(CCOc2ccccc2Cl)c2ccccc21	-7	-2	53*	-1	5
Cc1ccc(O)c(C(=O)c2cnc3c(c2)COc2ccccc2-3)c1	14	-2	2	-1	-2
CCOc1nc(Nc2ccc(OC)cc2OC)nc(OCC)n1	-31*	-5	6	0	-4
Cn1c(C(N)=O)cnc1Sc1ncc(C(F)(F)F)cc1Cl	-47*	-6	5	0	0
O=C(COC(=O)C12CC3CC(CC(O)(C3)C1)C2)NCCc1ccc(Cl)cc1	-40*	-14	1	0	-8
CC(=O)c1c(C)nc2ccc(Br)cc2c1-c1ccccc1	-4	1	1	-2	-9

Compound activity (PubChem BioAssay)
